Assay results as given in PubChem BioAssay.
Where “and” joins values, the source holds several entries; their conditions need not be identical. Equal values may be shown once. Calls of active or inactive are those of the source.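 Rule for the calls, unless noted: active = compounds whose cell count with miR-34 switched on is under 0.7 times the count with it off; inactive = the rest.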

Experiments:
[1] = P. berghei load reduction in hepatocytes – cell-based, HepG2, luciferase luminescence, HepG2 viability, primary screen (AID 624349; in the data active = parasite load remaining mostly below about 12%, no sharp cut-off; inactive = mostly above about 10%;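 note: 100% = mean of DMSO negative control wells on the same plate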); details: P. berghei liver stage in HepG2, luciferase luminescence, concentration not given here; parasite load remaining: stronger effect = lower value; viability: measured here: HepG2 viability without parasites
[2] = Wnt pathway potentiators raising nuclear beta-catenin – imaging, WNT3A-conditioned medium, mouse C2C12, NPC library, primary screen (AID 1117326; in the data active = nuclear beta-catenin stimulation mostly above about 4.2%, no sharp cut-off; inactive = mostly below about 10%); details: stronger effect = higher value
[3] = stimulators of insulin release from INS-1E, primary screen, cell-based, 5 mM glucose, NPC library (AID 1117329;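 active = compound raises insulin release from rat beta cells at 5 mM glucose, no numeric limit stated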); details: rat INS-1E insulin secretion, at 10 µM, stronger effect = higher value
[4] = growth inhibition of GSK3B-pretreated HCT116 cells – cell-based, CellTiter-Glo, 0.2 to 20 µM (AID 1117336;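 active = compounds lowering colon cancer cell viability after pretreatment blocking the GSK3B kinase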); details: HCT116 viability after GSK3B inhibitor, at 20 µM, stronger effect = higher value
[5] = inhibition of endothelial tube formation, primary screen, imaging, VEGF stimulated, CD31 staining, tube area, NPC library (AID 1117340;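 active = compound that reduces growth-factor-driven endothelial tube area in a mixed cell culture, no cutoff stated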); details: VEGF-stimulated ADSC/ECFC co-culture, at 10 µM, stronger effect = higher value
[6] = GLP1 release stimulators, primary, NCI-H716, NPC library (AID 1117341;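 active = compound raises GLP1 secretion from the human gut endocrine cells, with no numeric limit stated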); details: NCI-H716 cells, at 10 µM, stronger effect = higher value
[7] = HCT116 colon cancer cell growth inhibition, primary screen, CellTiter-Glo luminescence, NPC library (AID 1117342;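 active = compounds that lower survival of HCT116 colon cancer cells in the luminescence readout, no numeric limit stated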); details: at 20 µM (top of the series)
[8] = reduced SW480 viability measured with CellTiter-Glo, NPC library, primary (AID 1117343;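 active = compounds that lower viability of the colon cancer cells in the luminescence readout, with no numeric limit stated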); details: CellTiter-Glo luminescence; at 20 µM (top of the series)
[9] = NPC library primary testing for decreased DLD-1 cell viability via CellTiter-Glo (AID 1117346;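 active = compounds that lower survival of DLD-1 colon cancer cells in the luminescence readout, no cutoff given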); details: DLD-1 viability, CellTiter-Glo luminescence; at 20 µM (top of the series)
[10] = viability loss with induced miR-34 in A549 – imaging, A549 dox-inducible miR-34, nuclei and caspase counts, primary screen (AID 1347080); details: A549 miR-34 inducible, Hoechst nuclei count, 48 h
[11] = galactose survival enhancers in mitochondrial complex I cybrids – cell-based, galactose medium, ATP luminescence, primary screen (AID 1645843;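 active = z-score of at least 1.8 in each of two replicates, scored against plate mean and spread of sample wells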;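 note: positive z means more ATP and so rescue of galactose-driven cybrid death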); details: complex I mutant cybrid cells, 72 h, stronger effect = higher value
[12] = EMT-state selective cytotoxicity in co-culture – imaging, PC-3E GFP, TEM4-18 mCherry, primary screen (AID 1345086;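 active = compounds killing one labelled cell type while sparing the other, by normalised counts and ratio limits, not self-fluorescent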;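 for all read-outs here: cells exposed to compound for 72 h before imaging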;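 for red/green cell ratio (normalised): normalised mesenchymal count divided by normalised epithelial count so high means epithelial killing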); details: PC-3E GFP / TEM4-18 mCherry co-culture, imaging cell counts, at 1 µM; for red/green cell ratio (normalised): actives lie on both sides
[13] = biological target: NAD(+) hydrolase SARM1 (Homo sapiens) (UniProt Q6SZW1); test: blocking NAD cleavage by SARM1 SAM-TIR – cell lysate, NAD-Glo luminescence (AID 1508614;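 active = compound whose remaining NAD level is above about 45 nM, limit read from the data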;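 note: higher remaining NAD means stronger inhibition of SARM1 NADase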); details: SAM-TIR HEK293T lysate NADase, at 1 µM, stronger effect = higher value
[14] = system: Aerobactin synthetase IucA (Klebsiella pneumoniae hvKP1); test: IucA enzyme inhibition, primary screen, biochemical, Spectrum library (AID 1346200; call rule not given here;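 note: 100% = wells without compound and 0% = wells lacking enzyme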); details: malachite green pyrophosphate, A620, at 8 µM, stronger effect = lower value
[15] = MELAS cybrid and Rieske KO viability enhancers – cell-based, MELAS cybrids, Rieske KO mouse fibroblasts, CellTiter-Glo, primary screen (AID 1508586;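 active = mean z-score across replicates of 1.96 or higher in either the MELAS or the Rieske mutant cell line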;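 note: z relative to plate mean and SD of compound and empty wells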); details: low glucose
[16] = biological target: Mitogen-activated protein kinase 7 (Homo sapiens) (UniProt Q13164); test: Gal4-ERK5 driven luciferase induction – cell-based, HTS, primary screen (AID 1508626;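 active = luciferase signal above three times the same-plate solvent-only control wells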;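 note: luciferase driven by Gal4-ERK5 fusion binding five Gal4 sites before minimal TATA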); details: HeLa Gal4-ERK5 transactivation, 18 h, at 5 µM, stronger effect = higher value
[17] = biological target: 6-phosphogluconate dehydrogenase, decarboxylating (Homo sapiens) (UniProt P52209); test: inhibition of human phosphogluconate dehydrogenase – biochemical, recombinant enzyme, NADPH absorbance, primary screen (AID 1159550;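 active = at least 20% inhibition of 6-phosphogluconate dehydrogenase activity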); details: recombinant 6PGD, NADPH absorbance 341 nm; at 10 µM; stronger effect = higher value
[18] = measured here: relative caspase fold change +Dox/-Dox
[19] = measured here: total cells with miR-34 induction, stronger effect = lower value
[20] = measured here: total cells without miR-34 induction
[21] = measured here: epithelial PC-3E GFP cell survival
[22] = measured here: mesenchymal TEM4-18 mCherry cell survival
[23] = MELAS cybrid survival, CellTiter-Glo 48 h, stronger effect = higher value
[24] = Rieske KO mouse fibroblast survival, CellTiter-Glo 72 h

Sequence of NAD(+) hydrolase SARM1 (Homo sapiens) (Q6SZW1 whole entry, looked up): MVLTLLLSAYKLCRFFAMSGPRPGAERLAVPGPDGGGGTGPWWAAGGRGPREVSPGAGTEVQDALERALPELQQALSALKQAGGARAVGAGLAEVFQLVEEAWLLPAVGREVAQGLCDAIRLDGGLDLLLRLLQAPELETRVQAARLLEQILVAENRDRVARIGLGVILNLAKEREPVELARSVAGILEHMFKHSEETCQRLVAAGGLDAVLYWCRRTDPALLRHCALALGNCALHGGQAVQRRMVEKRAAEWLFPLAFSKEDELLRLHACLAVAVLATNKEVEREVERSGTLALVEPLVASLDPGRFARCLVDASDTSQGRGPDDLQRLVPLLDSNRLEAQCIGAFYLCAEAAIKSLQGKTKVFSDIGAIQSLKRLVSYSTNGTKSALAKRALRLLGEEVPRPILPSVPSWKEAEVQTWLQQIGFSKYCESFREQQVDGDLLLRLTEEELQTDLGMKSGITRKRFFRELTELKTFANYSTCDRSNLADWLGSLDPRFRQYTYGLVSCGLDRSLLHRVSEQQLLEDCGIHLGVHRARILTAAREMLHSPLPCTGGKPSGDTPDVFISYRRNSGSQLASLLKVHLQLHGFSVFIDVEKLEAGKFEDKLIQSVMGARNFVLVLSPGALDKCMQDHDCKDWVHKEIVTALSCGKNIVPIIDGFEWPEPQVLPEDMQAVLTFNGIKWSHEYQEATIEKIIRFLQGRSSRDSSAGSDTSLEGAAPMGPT
Sequence of Mitogen-activated protein kinase 7 (Homo sapiens) (Q13164 whole entry, looked up, the tested form may be a part): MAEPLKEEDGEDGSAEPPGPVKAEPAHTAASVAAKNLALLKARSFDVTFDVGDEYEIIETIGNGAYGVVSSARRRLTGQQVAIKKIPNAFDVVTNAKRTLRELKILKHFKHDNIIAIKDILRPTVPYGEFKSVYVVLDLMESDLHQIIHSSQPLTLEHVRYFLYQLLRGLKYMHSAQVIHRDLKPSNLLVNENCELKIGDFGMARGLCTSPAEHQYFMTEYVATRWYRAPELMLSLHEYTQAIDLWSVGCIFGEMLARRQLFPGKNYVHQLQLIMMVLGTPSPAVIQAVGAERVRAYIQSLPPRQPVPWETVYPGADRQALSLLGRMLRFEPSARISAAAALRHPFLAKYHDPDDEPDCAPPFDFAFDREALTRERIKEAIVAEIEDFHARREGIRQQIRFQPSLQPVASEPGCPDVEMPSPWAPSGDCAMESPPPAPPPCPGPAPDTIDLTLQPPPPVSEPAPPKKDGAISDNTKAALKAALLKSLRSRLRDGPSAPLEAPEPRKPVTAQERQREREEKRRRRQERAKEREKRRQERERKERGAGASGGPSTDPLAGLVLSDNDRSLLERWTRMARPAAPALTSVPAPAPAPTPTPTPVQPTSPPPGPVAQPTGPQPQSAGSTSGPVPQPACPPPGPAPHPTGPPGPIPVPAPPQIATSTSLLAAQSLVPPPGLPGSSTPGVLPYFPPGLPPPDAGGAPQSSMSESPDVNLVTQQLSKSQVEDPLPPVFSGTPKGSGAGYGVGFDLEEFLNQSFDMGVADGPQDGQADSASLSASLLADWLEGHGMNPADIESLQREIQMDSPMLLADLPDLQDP
Sequence of 6-phosphogluconate dehydrogenase, decarboxylating (Homo sapiens) (P52209 whole entry, looked up): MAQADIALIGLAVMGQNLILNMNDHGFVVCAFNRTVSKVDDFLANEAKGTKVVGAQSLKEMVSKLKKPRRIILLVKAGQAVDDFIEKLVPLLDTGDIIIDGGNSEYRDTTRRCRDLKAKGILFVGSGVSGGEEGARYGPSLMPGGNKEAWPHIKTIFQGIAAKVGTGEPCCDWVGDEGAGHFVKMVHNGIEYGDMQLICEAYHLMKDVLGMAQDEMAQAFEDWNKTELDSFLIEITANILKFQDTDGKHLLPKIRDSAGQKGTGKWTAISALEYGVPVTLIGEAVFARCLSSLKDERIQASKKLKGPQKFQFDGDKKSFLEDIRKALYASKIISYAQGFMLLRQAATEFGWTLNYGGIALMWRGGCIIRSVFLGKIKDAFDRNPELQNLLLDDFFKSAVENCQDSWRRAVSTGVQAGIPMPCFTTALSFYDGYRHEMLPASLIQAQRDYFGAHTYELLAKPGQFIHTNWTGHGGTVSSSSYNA

CN1C(=O)CN=C(c2ccccc2)c2cc([N+](=O)[O-])ccc21
parasite load remaining [1]: 83.1% (inactive)
viability [1]: 68.8%
nuclear beta-catenin stimulation ([2]; at 10 µM): 0.5% (inactive)
nuclear beta-catenin stimulation ([2]; stimulation, at 2 µM): 0.9%
insulin secretion stimulation [3]: -0.2% (inactive)
viability decrease [4]: -4.25% (inactive)
tube area decrease [5]: -18.8% (inactive)
GLP1 secretion stimulation [6]: 3.3% (inactive)
inhibition of viability [7]: -16.9% (inactive)
viability decrease (inhibition) [8]: 18.1% (inactive)
viability decrease (inhibition) [9]: 1.05% (inactive)
fold change ([10]; stronger effect = lower value): 0.947 (inactive)
fold change [10, 18]: 1.19
cell count [10, 19]: 9100
cell count [10, 20]: 9610
z-score [11]: 0.65 (inactive)

CC1(C)C(C=C(Cl)Cl)C1C(=O)OC(C#N)c1cccc(Oc2ccccc2)c1 (stereo unspecified)
nuclear beta-catenin stimulation ([2]; at 10 µM): 0.7% (inactive)
nuclear beta-catenin stimulation ([2]; stimulation, at 2 µM): -1%
insulin secretion stimulation [3]: 8.1% (inactive)
viability decrease [4]: 1.2% (inactive)
tube area decrease [5]: -7.9% (inactive)
GLP1 secretion stimulation [6]: 4.4% (inactive)
inhibition of viability [7]: 40.5% (inactive)
viability decrease (inhibition) [8]: 27.7% (inactive)
viability decrease (inhibition) [9]: 23.2% (active)
red/green cell ratio (normalised) [12]: 0.82 (inactive)
normalised cell number [12, 21]: 1.16
normalised cell number [12, 22]: 0.96
fold change ([10]; stronger effect = lower value): 0.936 (inactive) and 0.968 (inactive)
fold change [10, 18]: 1.17 and 1.27
cell count [10, 19]: 7700 and 5600
cell count [10, 20]: 8230 and 5790
remaining NAD [13]: 10 nM (inactive)

CCC(COC(=O)c1cc(OC)c(OC)c(OC)c1)(c1ccccc1)N(C)C (stereo unspecified)
parasite load remaining [1]: 36% (inactive)
viability [1]: 62.6%
nuclear beta-catenin stimulation ([2]; at 10 µM): 5.9% (inactive)
nuclear beta-catenin stimulation ([2]; stimulation, at 2 µM): 1.2%
insulin secretion stimulation [3]: 2.2% (inactive)
viability decrease [4]: 49% (inactive)
tube area decrease [5]: 19.3% (inactive)
GLP1 secretion stimulation [6]: 5.8% (inactive)
inhibition of viability [7]: 64.3% (active)
viability decrease (inhibition) [8]: 22.7% (inactive)
viability decrease (inhibition) [9]: 20.6% (inactive)
red/green cell ratio (normalised) [12]: 1 (inactive)
normalised cell number [12, 21]: 1.04
normalised cell number [12, 22]: 1.04
activity remaining [14]: 102% (inactive)
fold change ([10]; stronger effect = lower value): 0.96 (inactive) and 0.993 (inactive)
fold change [10, 18]: 0.946 and 0.715
cell count [10, 19]: 9130 and 7380
cell count [10, 20]: 9520 and 7430
z-score [15, 23]: -0.0948 (inactive) and -0.436 (inactive)
z-score [15, 24]: -0.0807 and -0.229
remaining NAD [13]: 10 nM (inactive)
luciferase signal [16]: 28 AU (inactive)
z-score [11]: -1.25 (inactive)

CN[C@@H]1C[C@@H](c2ccc(Cl)c(Cl)c2)c2ccccc21
parasite load remaining [1]: 4.35% (inactive)
viability [1]: 29.3%
nuclear beta-catenin stimulation ([2]; at 10 µM): 63.1% (active)
nuclear beta-catenin stimulation ([2]; stimulation, at 2 µM): 1.4%
insulin secretion stimulation [3]: 6.2% (inactive)
viability decrease [4]: 99.9% (active)
tube area decrease [5]: 108% (active)
GLP1 secretion stimulation [6]: -0.3% (inactive)
inhibition of viability [7]: 100% (active)
viability decrease (inhibition) [8]: 103% (active)
viability decrease (inhibition) [9]: 102% (active)
fold change ([10]; stronger effect = lower value): 0.889 (inactive) and 0.782 (inactive)
fold change [10, 18]: 0.588 and 1.76
cell count [10, 19]: 306 and 538
cell count [10, 20]: 344 and 689
z-score [15, 23]: -1.52 (inactive)
z-score [15, 24]: -1.03
z-score [11]: -1.29 (inactive) and -0.78 (inactive)

Clc1ccc(C(c2ccc(Cl)cc2)C(Cl)(Cl)Cl)cc1
nuclear beta-catenin stimulation ([2]; at 10 µM): 0.9% (inactive)
nuclear beta-catenin stimulation ([2]; stimulation, at 2 µM): -0.7%
insulin secretion stimulation [3]: 2.7% (inactive)
viability decrease [4]: 94.4% (active)
tube area decrease [5]: 18.6% (inactive)
GLP1 secretion stimulation [6]: 2.8% (inactive)
inhibition of viability [7]: 73.4% (active)
viability decrease (inhibition) [8]: 124% (active)
viability decrease (inhibition) [9]: 84.5% (active)
inhibition [17]: 4.6% (inactive)
luciferase signal [16]: 48 AU (inactive)
